The list is not random: actives were taken first. Their share in the collection is about 2.3%.
CHRM1 agonist: human M1 muscarinic receptor agonists, primary screen, Fluo-8 calcium fluorescence, CHO-K1 cells, HTS | Muscarinic acetylcholine receptor M1 (Homo sapiens), P11229 | CHO-K1 hM1, agonist mode; 0% DMSO, 100% acetylcholine EC100 | activation, % at 3 µM | 360,000 compounds, 0.33% hits | AID 588814, 2011;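 active = activation above the run's mean compound activation plus 3 SD, cut at about 16% in these data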;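 note: peak over basal fluorescence ratio within a 140 s kinetic read after compound addition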
Target sequence (P11229 whole entry, looked up): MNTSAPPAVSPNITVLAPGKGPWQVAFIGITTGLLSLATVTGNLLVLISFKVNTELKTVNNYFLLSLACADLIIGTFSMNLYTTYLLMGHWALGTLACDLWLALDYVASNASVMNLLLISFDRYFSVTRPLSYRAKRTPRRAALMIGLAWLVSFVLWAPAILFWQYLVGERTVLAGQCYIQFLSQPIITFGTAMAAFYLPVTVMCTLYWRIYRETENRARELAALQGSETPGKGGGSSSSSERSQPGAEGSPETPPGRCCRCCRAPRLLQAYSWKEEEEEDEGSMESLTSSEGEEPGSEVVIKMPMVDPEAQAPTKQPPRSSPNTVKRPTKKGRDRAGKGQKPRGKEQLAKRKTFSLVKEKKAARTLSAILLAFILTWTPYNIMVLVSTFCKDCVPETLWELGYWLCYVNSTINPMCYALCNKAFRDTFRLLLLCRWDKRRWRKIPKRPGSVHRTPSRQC
CHRM1 PAM: human M1 muscarinic receptor positive allosteric modulators, primary screen, CHO-K1 cells, Fluo-8 calcium fluorescence, 1536-well; 360,000 compounds, 0.088% hits; activation, % at 3 µM; Muscarinic acetylcholine receptor M1 (Homo sapiens), P11229; CHO-K1 hM1, ACh EC20; 0% = ACh EC20, 100% = maximal ACh; AID 588819, 2011; in the data active = activation above about 19%, passing the limit was not always enough
CHO-K1 Ca antag: M1 antagonist counterscreen hit in parental CHO-K1 cells; ATP-induced calcium, Fluo-8 fluorescence; inhibition, % at 3 µM; 360,000 compounds, 0.6% hits; AID 602250;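 active = inhibition above a per-plate cutoff, the plate's mean sample inhibition plus 3 SD, cut at about 24% in these data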
CHRM1 antagonist: human M1 muscarinic receptor antagonists, primary screen, CHO-K1 cells, Fluo-8 calcium fluorescence, 1536-well | Muscarinic acetylcholine receptor M1 (Homo sapiens), P11229 | CHO-K1 hM1, ACh EC80 antagonist | inhibition, % at 3 µM | 360,000 compounds, 1.3% hits | AID 588852, 2011;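 active = percent inhibition above its own plate's cutoff, namely the mean of that plate's compound wells plus 3 SD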;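 note: peak over basal fluorescence ratio during 140 s after agonist addition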
CHO-K1 Ca ag: counter-screen for M1 agonists: effect in parental CHO-K1 cells; Fluo-8 calcium fluorescence; scaled to maximal ATP response, vehicle zero; activation, % at 3 µM; 360,000 compounds, 0.48% hits; in the data active = activation above about 15%;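 note: untransfected CHO-K1 host cells lacking M1 receptor as counterscreen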
CHO-K1 Ca PAM: nonselective calcium activators in parental CHO-K1 cells, primary screen, counter-screen for M1 PAM project, cell-based, Fluo-8 calcium fluorescence, full deck, 1536-well; ATP EC20; 0% at ATP EC20, 100% at ATP max; activation, % at 3 µM; 360,000 compounds, 0.02% hits; AID 602247, 2012;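 active = activation above the run cutoff, the mean activation of all test compounds plus 3 SD, cut at about 40% in these data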;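 note: peak over basal fluorescence ratio in a 140 s read after ATP addition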
Large screens that a line does not name were inactive.

Clc1ccc(CN2CCC(Cc3ccccc3)CC2)cc1	CHRM1 antagonist 45
OC(c1ccc(-c2ccccc2)cc1)c1ncc(-c2ccc(F)cc2)[nH]1 (stereo not given)	none
Cc1cc(C)c[n+](CC(=O)c2cc3ccccc3oc2=O)c1	CHRM1 antagonist 93.2
CN1CCN(C2=Cc3ccccc3Sc3cc(F)ccc32)CC1	CHRM1 antagonist 80
O=C(c1ccc(CNS(=O)(=O)c2cccc(Cl)c2)cc1)N1CCCCC1	none
Cc1cc([N+](=O)[O-])ccc1NC(=O)c1ccco1	none
O=C(CCNS(=O)(=O)c1ccc(Cl)cc1)N1CCCCCC1	none
O=C(c1cc2ccccc2o1)N1CCCCCC1	none
O=C(CN(C(=O)c1csnn1)c1ccc(Br)cc1)NC1CCCCC1	none
CCOc1ccc(NC(=O)c2ccc(F)c(S(=O)(=O)N3CCCC3)c2)cc1	CHO-K1 Ca antag 24
CC(=O)c1c(C)oc2ccc(NS(=O)(=O)c3ccc(F)cc3C)cc12	CHRM1 antagonist 28.4
CCc1ccc(O)c(N=Cc2cccc(C)c2O)c1	none
COc1cc(C(=O)NCc2cc3ccccc3n2C)cc(OC)c1OC	CHO-K1 Ca ag 16.4
CC(Oc1ccc(F)cc1)c1ccnc2nc(/N=C/N(C)C)nn12 (stereo not given)	none
C/C(=N/NC(=O)c1cccs1)c1ccc(N2CCOCC2)cc1	CHO-K1 Ca antag 25
Cc1ccc(C(=O)N(Cc2nnc(-c3ccccc3Cl)o2)C2CC2)o1	none
Cc1cccc(C=Nc2ccc3c4c(cccc24)CC3)c1O	CHO-K1 Ca antag 25, CHO-K1 Ca ag 15
CCCCCN(C(=O)CCC(=O)OCc1ccc(C(C)C)cc1)c1c(N)n(CCCC)c(=O)[nH]c1=O	none
COC(=O)c1ccc(/C=N/OCC(=O)NC2CCCCCCC2)cc1	none
O=C(NNC(=O)c1ccc([N+](=O)[O-])cc1)c1ccncc1	none
CCCN(CCC)CCCNC(=O)c1ccc(CS(=O)(=O)c2c(Cl)cccc2Cl)o1	none
COc1ccc(N2CCN(c3oc(-c4ccc(OC)c(OC)c4)nc3C#N)CC2)cc1	none
CC(C)C[C@H](NC(=O)c1nc[nH]c1C(=O)N1CCN(C(=O)OC(C)(C)C)CC1)C(=O)OC(C)(C)C	none
CC1CCC2C(=O)N(c3ccc(NC4CCN(Cc5ccccc5)CC4)c([N+](=O)[O-])c3)C(=O)C2C1 (stereo not given)	CHRM1 antagonist 80.3
O=C(Nc1ccc(Oc2ccccc2)nc1)C1CCN(Cc2cccc(F)c2)CC1	CHO-K1 Ca ag 24
CCOC(=O)C1CCN(S(=O)(=O)c2ccc(C)c(C)c2)CC1	CHO-K1 Ca ag 17
CCOc1ccc(-n2nc3c(=O)n(CCN4CCCCC4)nc(C)c3c2C)cc1	CHRM1 antagonist 31
CC[C@H](C)/C=C/C1=CC2=C(Cl)C(=O)[C@@]3(C)OC(=O)C(C(=O)[C@H](C)[C@@H](C)O)=C3C2=CO1	none
Fc1ccc(-c2cc(C(F)(F)C(F)F)[nH]n2)cc1	CHRM1 agonist 28.5, CHO-K1 Ca ag 26.3
CCc1ccc(NC(=O)CSc2nc(=O)n3cc(C)ccc3n2)cc1	CHO-K1 Ca antag 43
CCCCn1c(N)c(N(CC(C)C)C(=O)CCCc2cccs2)c(=O)[nH]c1=O	CHO-K1 Ca antag 26.0
NC(=O)CC(NC(=O)Cc1ccc(Br)cc1)c1ccc(NC2CCN(Cc3ccccc3)CC2)c([N+](=O)[O-])c1 (stereo not given)	CHRM1 antagonist 43.3
CCCCn1c(N)c(N(CCOC)C(=O)CCNC(=O)c2ccc(Br)cc2)c(=O)[nH]c1=O	none
COc1cc2ccc(NC(C)=O)cc2cc1OC	none
CS(=O)(=O)Nc1ccc(C2=NN(C(=O)c3ccco3)C(c3cccc(F)c3)C2)cc1 (stereo not given)	CHO-K1 Ca ag 16
CCCCCn1nc(C(=O)OCC(=O)c2c(N)n(C)c(=O)n(C)c2=O)c2ccccc2c1=O	none
Cc1ccc(C(=O)NC(=S)NNC(=O)c2ccc([N+](=O)[O-])cc2)cc1	none
O=C(CCCSc1nc2ccccc2[nH]1)NCc1ccccc1F	CHO-K1 Ca ag 16.6
CCOC(=O)c1nn(-c2ccccc2Cl)c(=O)cc1OCC(=O)Nc1cccc(OC)c1	none
COc1cccc(C(=O)C2CCCN(Cc3cn(C)nc3-c3ccccc3)C2)c1 (stereo not given)	none
COc1cccc(OC)c1C(=O)Nc1cccc(S(=O)(=O)Nc2ccccc2Cl)c1	none
O=C(Cn1nc(C(=O)O)c2ccccc2c1=O)Nc1cccc(S(=O)(=O)N2CCCCC2)c1	CHRM1 antagonist 24.0
CC(Oc1cc(F)ccc1[N+](=O)[O-])C(=O)Nc1ccc(S(=O)(=O)N2CCCC2)cc1 (stereo not given)	CHRM1 antagonist 73
CCOC(=O)[C@]12CCCC=C1N(Cc1ccco1)C(=O)[C@H](CC(=O)NCCCOC)C2	none (no result: CHRM1 agonist, CHRM1 PAM, CHRM1 antagonist)
Cc1ccnc(Nc2nc(-c3ccc(O)cc3O)cs2)c1	none
Cc1nc2ccccc2n1Cc1ccc(Cl)cc1	CHO-K1 Ca antag 33.2
Cc1ccc(NC(=O)c2ncn(CCCNCCCc3ccccc3)n2)cc1C	CHRM1 agonist 18
COc1ccc(C(=O)C2CCCN(C(=O)CCc3scnc3C)C2)c(C)c1 (stereo not given)	CHO-K1 Ca ag 18
C[C@H]1COC[C@@H](C/C=C/c2ccccc2)N1c1ccccc1	none
COC(=O)c1ccc(NC(=S)NC2CC3CCC2C3)cc1 (stereo not given)	CHO-K1 Ca ag 16
Cn1nnnc1SCC(=O)c1ccc(Br)s1	none
CCOC(=O)c1cnc2c(cnn2C)c1NCCCN(C)C	CHO-K1 Ca antag 33
O=C(Nc1ccc(S(=O)(=O)N2CCCc3ccccc32)cc1)C1CCCO1 (stereo not given)	CHRM1 antagonist 40
CCCCn1c(Cc2ccccc2)n[nH]c1=S	CHRM1 antagonist 86
S=c1[nH]nc(CN2CCCCC2)n1Cc1ccccc1	CHRM1 antagonist 43
CN(C)CCNc1nc(-c2ccccc2CO)c2sccc2n1	CHRM1 antagonist 74
Cc1ccc(S(=O)(=O)N2CCN(C(=O)COC(=O)c3ccc(O)cc3)CC2)c(C)c1	CHO-K1 Ca antag 27, CHRM1 antagonist 30
CN(C)CCNC(=O)c1ccc2c(c1)NC(=O)c1ccccc1S2	none
CCOc1ccc(OCc2ccc(C(=O)N3N=C(C(F)F)CC3(O)C(F)F)o2)cc1 (stereo not given)	none
CCCCCC(C)NC(=O)CN1C(=O)NC(C)(c2ccc3ccccc3c2)C1=O (stereo not given)	CHRM1 agonist 18
CCOC(=O)C1CCN(S(=O)(=O)c2ccc3[nH]c4c(c3c2)CCCC4)CC1	CHO-K1 Ca ag 16
Cc1cccc(OCC(=O)N(Cc2ccccc2)c2c(N)n(Cc3ccccc3)c(=O)[nH]c2=O)c1	CHRM1 PAM 23
Cc1ccc2nc(SCC(=O)Nc3ccc(F)cc3)nc(=O)n2c1	none

High-throughput results deposited in PubChem BioAssay by The Scripps Research Institute Molecular Screening Center.
